From PubChem BioAssay AID588453 (National Center for Advancing Translational Sciences (NCATS), 2011) come the findings set out here.

The whole screen tested about 390,000 compounds, of which about 4,000 (1%) were called active. Inconclusive results (about 4%) are left out. Calls follow the shape of the dose curve; as a rule, active = well fitted inhibition curve with a large enough effect; inconclusive = small, poorly fitted or top-dose-only effect; inactive = no such curve, though single readings can be large or run the other way. Only a selection was taken, and actives are over-represented in it overall.
% is scaled to controls: 0 for no effect and ±100 for the full control effect; potency is read from the fitted curve at half-maximal effect.

For the experiment, the target named is Thioredoxin reductase 1, cytoplasmic (Rattus norvegicus) (UniProt O89049). The experiment is described as follows: qHTS Assay for Inhibitors of Mammalian Selenoprotein Thioredoxin Reductase 1 (TrxR1): qHTS. Also: nearly all actives have a fitted effect of over 65% in size. The note with it: recombinant rTrxR1, NADPH fluorescence consumption, selenite substrate; series mostly up to 114 µM; activity change, negative = inhibition: at the top concentration. Summed up: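 Rat TrxR1 (90 nM in the dispensed reagent) was pre-reduced with 400 uM NADPH for 5 min at room temperature, then incubated with compound for 15 min. After 400 uM selenite was added, NADPH fluorescence (Ex 340/Em 450 nm) was followed for 8 min.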
Chain of Thioredoxin reductase 1, cytoplasmic (Rattus norvegicus) (O89049 whole entry, looked up): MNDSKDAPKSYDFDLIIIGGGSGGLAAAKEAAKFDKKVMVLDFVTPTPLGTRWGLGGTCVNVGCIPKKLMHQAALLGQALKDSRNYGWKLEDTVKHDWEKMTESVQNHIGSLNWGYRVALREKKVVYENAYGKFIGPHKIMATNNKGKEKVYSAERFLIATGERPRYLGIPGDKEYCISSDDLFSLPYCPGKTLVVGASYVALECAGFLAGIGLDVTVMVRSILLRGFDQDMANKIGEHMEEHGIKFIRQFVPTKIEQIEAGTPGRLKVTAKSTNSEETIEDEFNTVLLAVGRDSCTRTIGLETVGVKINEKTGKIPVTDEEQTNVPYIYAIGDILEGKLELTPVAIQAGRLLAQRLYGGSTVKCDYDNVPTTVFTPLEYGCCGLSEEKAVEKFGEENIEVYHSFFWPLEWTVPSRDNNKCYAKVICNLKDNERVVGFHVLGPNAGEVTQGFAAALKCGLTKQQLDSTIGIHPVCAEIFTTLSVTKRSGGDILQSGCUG
`Cc1cc(C)c(NC(=O)c2cc3sc(Cl)cc3n2C)c(C)c1`: the “activity change, negative = inhibition” value was 1.88% (inactive).

In the case of `CCn1c(C)c(C)c2cc(C(=O)NCCc3cc(OC)ccc3OC)ccc21`, the “activity change, negative = inhibition” value was 18.4% [at 57.1 µM] (inactive).

Consider `COc1ccc(OC)c(CNC(=O)c2c3c(nc4ccccc24)C(=O)N(C2CCCCC2)C3)c1`, for which the “activity change, negative = inhibition” value was 5.43% [at 57.1 µM] (inactive).

For the compound `CC(=O)Nc1ccc(S(=O)(=O)N2N=NC3C2C2CC4C3(CN(C(=O)OC(C)(C)C)S4(=O)=O)O2)cc1` (stereo not drawn), the “activity change, negative = inhibition” value was -0.673% (inactive).

As to `CC(C)(C)n1nnnc1C(c1ccc2ncccc2c1)N1CCSCC1` (stereo not drawn), the “activity change, negative = inhibition” value was 7.09% (inactive).

Take `O=C(/C=C/c1ccco1)NC(=S)N1CCCCC1`: the Potency was 28.2 µM (active).

Consider `CCOC(=O)N1CCc2c(sc3c2c(=O)n(-c2ccc(CC)cc2)c(=O)n3C)C1`, for which the “activity change, negative = inhibition” value was -6.6% (inactive).

For the compound `Cc1csc(NCC(=O)c2c[nH]c3ccccc23)n1`, the “activity change, negative = inhibition” value is 11.7% (inactive).

For the compound `COc1ccc2[nH]c3c(c2c1)CCN(C(=O)CCC1CCCC1)C3c1ccc(F)cc1` (stereo not drawn), the “activity change, negative = inhibition” value is 10.3% (inactive).

On to `Cc1ccc(/C=C/C(=O)OCC(=O)NCc2ccc(Cl)cc2)o1`, for which the “activity change, negative = inhibition” value is -13.7% (inactive).

For the compound `CCOc1ccc(-n2c(C)nc3c(cnn3-c3ccc(C)cc3)c2=O)cc1`, the “activity change, negative = inhibition” value is -0.644% (inactive).

On to `O=C(NCc1ccco1)c1ccc(NS(=O)(=O)c2cccc([N+](=O)[O-])c2)cc1`, for which the “activity change, negative = inhibition” value is -1.92% (inactive).

For the compound `O=C(NCc1ccccc1Cl)C1=Cc2cc(Br)ccc2OC1`, the “activity change, negative = inhibition” value is 2.89% [at 57.1 µM] (inactive).

For `COc1cccc(C(=O)Nc2ccc3oc(-c4ccc5ccccc5c4)nc3c2)c1`, the “activity change, negative = inhibition” value is 40.9% (inactive).

With `O=C(Nc1ccccc1)/C(=C\c1ccco1)NC(=O)c1ccco1`, the Potency is 50.1 µM (active).

For `COc1ccc(CN2C(=O)CC(Cc3ccc(C)cc3)C2=O)cc1OC` (stereo not drawn), the “activity change, negative = inhibition” value is -13.1% (inactive).

Consider `COc1ccc(S(=O)(=O)Nc2cccc3cccnc23)c(N)c1`, for which the “activity change, negative = inhibition” value was 10.7% (inactive).

Regarding `O=C1C=CC(=O)N1c1ccc(N2CCCCC2)cc1`, the Potency was 0.708 µM (active).

For the compound `CC1=C(C)CC2C(=O)N(c3cccc4ccccc34)C(=O)C2C1` (stereo not drawn), the Potency was 14.1 µM (active).

In the case of `CC1CC(=NNC(=O)C2COc3ccccc3O2)CC(C)(C)C1` (stereo not drawn), the “activity change, negative = inhibition” value was 18.3% (inactive).

In the case of `CCCOc1ccc(N2C(=O)CC(N(CCc3ccc(S(N)(=O)=O)cc3)C(C)=O)C2=O)cc1` (stereo not drawn), the “activity change, negative = inhibition” value is 10.5% (inactive).

For the compound `COc1ccc(CNC(=O)CC2Oc3ccc(C)cc3NC2=O)cc1` (stereo not drawn), the “activity change, negative = inhibition” value was 5.11% (inactive).

As to `Cc1ccc(-c2nnc(SCC(=O)NCc3ccccc3)nc2-c2ccc(C)cc2)cc1`, the “activity change, negative = inhibition” value was 20.8% [at 57.1 µM] (inactive).

As to `Cc1cccc(-n2ccnc2SCC(=O)Nc2cc(C(F)(F)F)ccc2Cl)c1`, the “activity change, negative = inhibition” value was 24.2% [at 57.1 µM] (inactive).

Regarding `C=C(C)C(=O)O[C@H]1C/C(C)=C\C(=O)/C=C(\C)[C@H](O)[C@@H]2OC(=O)C(=C)[C@@H]21`, the Potency is 39.8 µM (active).

`CCOc1cccc(NC(=O)CSc2ncc(-c3ccc(Cl)cc3)[nH]2)c1`: the “activity change, negative = inhibition” value was 3.45% (inactive).

In the case of `COc1cc2nc(C#Cc3nc4cc(OC)c(OC)cc4[nH]3)[nH]c2cc1OC`, the “activity change, negative = inhibition” value is 86.5% (inactive).

On to `CCOc1ccccc1CNC(=O)c1ccc(-n2c(C)cc3c2CCC(C)C3)cc1` (stereo not drawn), for which the “activity change, negative = inhibition” value was -7.5% (inactive).

As to `COc1cc(CNC(=O)c2cc3n(n2)CCCN(Cc2cccc(F)c2)C3=O)cc(OC)c1OC`, the “activity change, negative = inhibition” value is 10.6% [at 57.1 µM] (inactive).

`CC1=C(C(=O)OCC2CCCCC2)C(c2c(F)cccc2Cl)CC(=O)N1` (stereo not drawn): the “activity change, negative = inhibition” value was 5.66% (inactive).

For the compound `COCCNC(=O)Nc1ccc2nc(-c3ccco3)c(-c3ccco3)nc2c1`, the Potency was 3.16 µM (active).

`Oc1ccc(N2CCN(C(=S)NCc3ccccc3)CC2)cc1`: the “activity change, negative = inhibition” value is 1.02% [at 57.1 µM] (inactive).

For `CCOC(=O)c1ccc(NC(=O)C2CC(=O)NC(=Nc3ccc(C)c(C)c3)S2)cc1` (stereo not drawn), the “activity change, negative = inhibition” value is 3.72% (inactive).

For `Clc1ccccc1CSc1nncn2c1cc1occc12`, the “activity change, negative = inhibition” value is 16.1% (inactive).

Consider `COc1ccc(Cn2cc(C(=O)c3ccc(C)cc3)c(=O)c3cc(OC)c(OC)cc32)cc1`, for which the “activity change, negative = inhibition” value is 21.9% (inactive).

In the case of `Cn1nnnc1SCC(=O)Nc1sccc1C(N)=O`, the “activity change, negative = inhibition” value is 13.4% [at 11.4 µM] (inactive).

As to `COc1cc2[nH]c(=S)n(CCN3CCCCC3C)c(=O)c2cc1OC` (stereo not drawn), the “activity change, negative = inhibition” value was 7.7% (inactive).

Take `COc1ccc(-c2onc(C)c2C)cc1S(=O)(=O)NCCc1ccccc1`: the “activity change, negative = inhibition” value was 9.73% [at 57.1 µM] (inactive).

Regarding `CCOC(=O)/C=C/C(=O)OCC(=O)NC(c1ccccc1)c1ccccc1`, the Potency is 28.2 µM (active).

Regarding `O=C(CCl)N(Cc1cccc([N+](=O)[O-])c1)c1cccc(Cl)c1`, the Potency is 7.94 µM (active).

Regarding `CCOC(=O)c1ccc(NC(=O)C2CC(=O)N(c3ccc(C(C)C)cc3)C2)cc1` (stereo not drawn), the “activity change, negative = inhibition” value was 10.9% (inactive).

As to `Cc1csc[n+]1CCC1CCCCC1`, the “activity change, negative = inhibition” value is 35.2% (inactive).

In the case of `COc1ccc(CCC(=O)NCCc2csc(-c3ccc(Cl)cc3)n2)cc1`, the “activity change, negative = inhibition” value was 7.28% [at 57.1 µM] (inactive).

Regarding `Cn1cnc([N+](=O)[O-])c1Nc1ccccc1O`, the “activity change, negative = inhibition” value is -11.4% (inactive).

Regarding `Cc1sc(NC(=S)NC(=O)c2cccs2)nc1-c1ccc(CC(C)C)cc1`, the “activity change, negative = inhibition” value was 16.1% (inactive).

Regarding `N#CCCN1CCN(S(=O)(=O)c2ccc(S(=O)(=O)N3CCCC3)cc2)CC1`, the Potency result was “inactive”.

For `CN(C)c1ccc(/C=C/C=C/c2ccnc3ccccc23)cc1`, the “activity change, negative = inhibition” value was -12.8% (inactive).

Consider `Cc1ccc(C(=O)NC(=S)Nc2ccc3[nH]c(=O)[nH]c3c2)cc1C`, for which the “activity change, negative = inhibition” value was 2.89% [at 57.1 µM] (inactive).
